According to PubChem BioAssay (Tox21):
Several values for one entry are separate records, joined by “and”; a condition that tells them apart may be missing. Identical values can stand only once. Results filed as inconclusive are left out. Some compounds were tested as several samples or in several runs, with calls that do not always agree. Activity calls are given as the source filed them. Calls follow the shape of the dose curve; as a rule, active = well fitted curve in the direction sought with a large enough effect in the repeat runs; inconclusive = weak or mixed curves; inactive = no such curve, though single readings can be large; an effect the other way counts as inactive or inconclusive.

How the values were obtained:
[1] = A CellTox Green Cytotoxicity Assay to monitor cytotoxicity in HEK293 cells - 40 hour (AID 1224871); also: nearly all actives have a fitted effect of over 45% in size; also: potency is read from the fitted curve at half-maximal effect
In short: (§1)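 Seeding of HEK293 cells together with cytotoxicity dye preceded a 5 h incubation at 37 C/5% CO2. Test compounds in DMSO were then added and fluorescence monitored across 40 h.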

[2] = qHTS RealTime-Glo MT Cell Viability Assay in HEK293 cells - 16 hour (AID 1224872); also: nearly all actives have a fitted effect of over 50% in size; also: potency is read from the fitted curve at half-maximal effect
In short: (§2)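 Quantitative high-throughput screen of the Tox21 10K library in HEK293: cells and RealTime-Glo reagents plated together, compound added at 5 h, luminescence monitored through 40 h at 37 C.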

[3] = qHTS RealTime-Glo MT Cell Viability Assay in HepG2 cells - 8 hour (AID 1224873); also: nearly all actives have a fitted effect of over 55% in size
In short: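 HepG2 cells (600/well) mixed with RealTime-Glo MT reagent, settled 5 h at 37 C/5% CO2 before compound addition. Nonlytic NanoLuc luminescence from viable-cell prosubstrate reduction read repeatedly during 40 h treatment at 37 C.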

[4] = A CellTox Green Cytotoxicity Assay to monitor cytotoxicity in HEK293 cells - 24 hour (AID 1224875); also: nearly all actives have a fitted effect of over 45% in size; also: potency is read from the fitted curve at half-maximal effect
In short: as §1

[5] = A CellTox Green Cytotoxicity Assay to monitor cytotoxicity in HepG2 cells - 16 hour (AID 1224876); also: nearly all actives have a fitted effect of over 45% in size; also: potency is read from the fitted curve at half-maximal effect
In short: (§3)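 Nonlytic assay: viable cells exclude the dye, so fluorescence scales with cell death. HepG2 at 600 cells/well, compounds added after 5 h, signal read across 40 h.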

[6] = qHTS RealTime-Glo MT Cell Viability Assay in HepG2 cells - 32 hour (AID 1224877); also: nearly all actives have a fitted effect of over 55% in size; also: potency is read from the fitted curve at half-maximal effect
In short: (§4)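 Compound treatment began 5 h after plating HepG2 cells (600/well) with NanoLuc luciferase and prosubstrate. Plates stayed at 37 C for 40 h; luminescence was captured at six time points, 0 h through 40 h.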

[7] = A CellTox Green Cytotoxicity Assay to monitor cytotoxicity in HepG2 cells - 24 hour (AID 1224878); also: nearly all actives have a fitted effect of over 45% in size; also: potency is read from the fitted curve at half-maximal effect
In short: as §3

[8] = A CellTox Green Cytotoxicity Assay to monitor cytotoxicity in HepG2 cells - 40 hour (AID 1224879); also: nearly all actives have a fitted effect of over 40% in size; also: potency is read from the fitted curve at half-maximal effect
In short: as §3

[9] = qHTS RealTime-Glo MT Cell Viability Assay in HEK293 cells - 0 hour (AID 1224880)
In short: (§5)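 Tox21 screen in HEK293 using RealTime-Glo MT chemistry, with cells and reagent co-dispensed. Luminescence proportional to viable cell number was captured at intervals during 40 h compound exposure at 37 C.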

[10] = A CellTox Green Cytotoxicity Assay to monitor cytotoxicity in HEK293 cells - 32 hour (AID 1224881); also: nearly all actives have a fitted effect of over 40% in size; also: potency is read from the fitted curve at half-maximal effect
In short: as §1

[11] = A CellTox Green Cytotoxicity Assay to monitor cytotoxicity in HepG2 cells - 0 hour (AID 1224882); also: nearly all actives have a fitted effect of over 35% in size; also: potency is read from the fitted curve at half-maximal effect
In short: as §3

[12] = A CellTox Green Cytotoxicity Assay to monitor cytotoxicity in HEK293 cells - 8 hour (AID 1224884); also: nearly all actives have a fitted effect of over 35% in size; also: potency is read from the fitted curve at half-maximal effect
In short: as §1

[13] = qHTS RealTime-Glo MT Cell Viability Assay in HepG2 cells - 16 hour (AID 1224885); also: nearly all actives have a fitted effect of over 50% in size; also: potency is read from the fitted curve at half-maximal effect
In short: as §4

[14] = qHTS RealTime-Glo MT Cell Viability Assay in HEK293 cells - 8 hour (AID 1224887); also: top concentration of the series differs between compounds; nearly all actives have a fitted effect of over 50% in size
In short: as §5

[15] = A CellTox Green Cytotoxicity Assay to monitor cytotoxicity in HEK293 cells - 16 hour (AID 1224888); also: nearly all actives have a fitted effect of over 35% in size; also: potency is read from the fitted curve at half-maximal effect
In short: as §1

[16] = A CellTox Green Cytotoxicity Assay to monitor cytotoxicity in HepG2 cells - 32 hour (AID 1224883); also: nearly all actives have a fitted effect of over 50% in size; also: potency is read from the fitted curve at half-maximal effect
In short: as §3

[17] = qHTS RealTime-Glo MT Cell Viability Assay in HEK293 cells - 24 hour (AID 1224886); also: nearly all actives have a fitted effect of over 50% in size; also: potency is read from the fitted curve at half-maximal effect
In short: as §2

[18] = qHTS RealTime-Glo MT Cell Viability Assay in HEK293 cells - 40 hour (AID 1224874); conditions: RealTime-Glo luminescence; max response: stronger effect = lower value; also: nearly all actives have a fitted effect of over 50% in size; also: potency is read from the fitted curve at half-maximal effect
In short: as §5

[19] = qHTS RealTime-Glo MT Cell Viability Assay in HepG2 cells - 0 hour (AID 1224889); also: nearly all actives have a fitted effect of over 50% in size
In short: as §4
% is scaled to controls: 0 for no effect and ±100 for the full control effect.

c1cc(N(CC2CO2)CC2CO2)ccc1OCC1CO1 (stereo unspecified)
inactive: Potency [1] | Potency [2] | Potency [3] | Potency [4] | Potency [5] | Potency [6] | Potency [7] | Potency [8] | Potency [9] | Potency [10] | Potency [11] | Potency [12] | Potency [13] | Potency [14] | Potency [15]

CNCCCC12CCC(c3ccccc31)c1ccccc12
active: Potency [1] 49 µM | Potency [2] 54.9 µM | Potency [4] 54.9 µM | Potency [5] 54.9 µM and 26.8 µM | Potency [6] 43.6 µM and 23.9 µM | Potency [7] 43.6 µM and 23.9 µM | Potency [8] 34.7 µM and 23.9 µM | Potency [10] 49 µM | Potency [16] 34.7 µM and 23.9 µM | Potency [13] 49 µM | Potency [17] 49 µM
inactive: Potency [3] | Potency [11] | Potency [12] | Potency [14]

C/C=C/C(=O)O
inactive: Potency [1] | Potency [2] | Potency [3] | max response [18] 2.91% and 4.68% | Potency [4] | Potency [6] | Potency [7] | Potency [8] | Potency [9] | Potency [10] | Potency [11] | Potency [16] | Potency [12] | Potency [13] | Potency [17] | Potency [14] | Potency [15] | Potency [19]

CCCC(=O)O
inactive: Potency [1] | Potency [2] | Potency [3] | max response [18] 23.6% and 12.6% | Potency [4] | Potency [6] | Potency [7] | Potency [8] | Potency [9] | Potency [10] | Potency [11] | Potency [16] | Potency [12] | Potency [13] | Potency [17] | Potency [14] | Potency [15] | Potency [19]

C#C[C@]1(O)CC[C@H]2[C@@H]3CCc4cc(OC)ccc4[C@H]3CC[C@@]21C
active: Potency [18] 24.5 µM and 19 µM | Potency [17] 34.7 µM and 19 µM
inactive: Potency [3] | Potency [4] | Potency [5] | Potency [6] | Potency [9] | Potency [11] | Potency [12] | Potency [13] | Potency [15] | Potency [19]

O=C(Nc1ccc([N+](=O)[O-])cc1Cl)c1cc(Cl)ccc1O
inactive: Potency [3] | cytotoxicity [7] 38% [at 15.8 µM] | Potency [9] | Potency [11] | Potency [12] | Potency [13] | Potency [14] | Potency [15] | Potency [19]
inactive and 29.3 nM (active): Potency [5]
active: Potency [1] 24.5 µM and 13.1 µM | Potency [18] 2.19 µM and 827 nM | Potency [7] 5.49 µM | Potency [8] 4.9 µM and 2.33 µM | Potency [10] 38.9 µM | Potency [17] 5.49 µM and 1.04 µM

Cc1cccc(N(C)C(=S)Oc2ccc3ccccc3c2)c1
inactive: Potency [1] | Potency [2] | Potency [3] | max response [18] -21.9% and -0.992% | Potency [5] | Potency [6] | Potency [7] | Potency [8] | Potency [9] | Potency [10] | Potency [11] | Potency [16] | Potency [12] | Potency [13] | Potency [17] | Potency [14] | Potency [15] | Potency [19]

O=C1OC2(c3cc(Br)c(O)c(Br)c3Oc3c2cc(Br)c(O)c3Br)c2c(Cl)c(Cl)c(Cl)c(Cl)c21
inactive: Potency [2] | Potency [3] | Potency [6] | Potency [13] | Potency [17] | Potency [14]
active: Potency [1] 4.91 µM and 29.7 µM | Potency [4] 3.9 µM and 26.5 µM | Potency [5] 3.1 µM and 14.9 µM | Potency [7] 3.1 µM and 23.6 µM | Potency [8] 3.1 µM and 14.9 µM | Potency [10] 4.91 µM and 26.5 µM | Potency [11] 39 µM and 26.5 µM | Potency [16] 3.1 µM and 23.6 µM | Potency [12] 3.9 µM and 23.6 µM | Potency [15] 2.76 µM and 23.6 µM

CC(=O)CC/C=C(\C)CCC=C(C)C
inactive: Potency [1] | Potency [2] | Potency [3] | max response [18] 1.02% and 0.97% | Potency [5] | Potency [6] | Potency [7] | Potency [8] | Potency [9] | Potency [10] | Potency [11] | Potency [16] | Potency [12] | Potency [13] | Potency [17] | Potency [14] | Potency [15] | Potency [19]

NNc1ccc(C(=O)O)cc1
inactive: Potency [1] | Potency [2] | Potency [3] | max response [18] 12.1% | Potency [4] | Potency [5] | Potency [6] | Potency [7] | Potency [8] | Potency [9] | Potency [10] | Potency [11] | Potency [12] | Potency [13] | Potency [17] | Potency [14] | Potency [15] | Potency [19]

CC(C)OC=O
inactive: Potency [1] | Potency [2] | Potency [3] | Potency [5] | Potency [6] | Potency [7] | Potency [8] | Potency [9] | Potency [10] | Potency [11] | Potency [16] | Potency [12] | Potency [13] | Potency [17] | Potency [14] | Potency [15]

CCCCOCCOCCO
inactive: Potency [1] | Potency [2] | Potency [3] | max response [18] 0.043% and 0.397% | Potency [4] | Potency [6] | Potency [7] | Potency [8] | Potency [9] | Potency [10] | Potency [11] | Potency [16] | Potency [12] | Potency [13] | Potency [17] | Potency [14] | Potency [15]

Nc1ccc(Cl)cc1Cl
inactive: Potency [1] | Potency [2] | Potency [3] | Potency [4] | Potency [6] | Potency [7] | Potency [8] | Potency [9] | Potency [10] | Potency [11] | Potency [12] | Potency [13] | Potency [17] | Potency [14] | Potency [15] | Potency [19]

O=C(/C=C/C=C/c1ccc2c(c1)OCO2)N1CCCCC1
inactive: Potency [1] | Potency [3] | Potency [4] | Potency [5] | Potency [6] | Potency [7] | Potency [9] | Potency [10] | Potency [11] | Potency [16] | Potency [12] | Potency [13] | Potency [14] | Potency [15] | Potency [19]

COc1ccc(OC)c(C(O)CNC(=O)CN)c1 (stereo unspecified)
inactive: Potency [1] | Potency [2] | Potency [3] | max response [18] 2.49% and 0.0352% | Potency [4] | Potency [6] | Potency [7] | Potency [8] | Potency [9] | Potency [10] | Potency [11] | Potency [12] | Potency [13] | Potency [17] | Potency [14] | Potency [15]

Oc1ccc(O)cc1
inactive: Potency [1] | Potency [3] | Potency [4] | Potency [6] | Potency [7] | Potency [8] | Potency [9] | Potency [10] | Potency [11] | Potency [16] | Potency [12] | Potency [13] | Potency [14] | Potency [15] | Potency [19]

COc1cccc2c1C(=O)c1c(O)c3c(c(O)c1C2=O)C[C@@](O)(C(=O)CO)C[C@@H]3O[C@H]1C[C@H](N)[C@H](O)[C@H](C)O1
inactive and 21.3 µM (active): Potency [5] | Potency [7] | Potency [16]
active: Potency [2] 0.346 µM | Potency [18] 97.6 nM and 190 nM | Potency [6] 952 nM | Potency [17] 155 nM and 301 nM
inactive: Potency [1] | Potency [3] | Potency [8] | Potency [9] | Potency [10] | Potency [11] | Potency [13] | Potency [14] | Potency [15]

Nc1ncnc2nc[nH]c12
inactive: Potency [1] | Potency [2] | Potency [3] | max response [18] 0.881% and 2.65% | Potency [4] | Potency [5] | Potency [6] | Potency [7] | Potency [8] | Potency [9] | Potency [10] | Potency [11] | Potency [12] | Potency [13] | Potency [17] | Potency [14] | Potency [15] | Potency [19]

O=CCCCC=O
inactive: Potency [1] | Potency [2] | Potency [3] | Potency [4] | Potency [6] | Potency [9] | Potency [10] | Potency [11] | Potency [12] | Potency [13] | Potency [14] | Potency [15]
42.1 µM (active) and inactive: Potency [17]
